This note sets out measurements from the supplement of paper PMC11417369.

± gives the standard deviation of the averaged measurements. The full ranking holds about 25,000 sequences; the median of “ln(normalized median fluorescence intensity)” is about 10, and the highest 2% start at about 12. The list comes from a sample in which the highest values are over-represented; it also holds similar and randomly drawn sequences.

For the assay, the system named is PfAP2-G AP2 domain (GST-tagged). Put plainly: gcPBM binding intensity (ln(normalized median fluorescence intensity)); higher = stronger DNA binding. In short, it runs like this: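 Each value is the highest Masliner-normalised natural-log median intensity across replicate spots of either orientation of a probe. The probes were primer-extended double-stranded 36-bp intergenic genomic sequences on an Agilent 4 × 180k array, alongside negative controls, exposed for 1 h to GST-tagged P. falciparum DNA-binding domains expressed in E. coli. Bound protein was picked up with Alexa488 anti-GST antibody and scanned at 488 nm.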
As to “TATAGGTATGTATGTACACACAAAAAATGGAATATA [CACACA_site7704]”, the “gcPBM binding intensity (ln)” value was found to be 11.4 ± 0.76.

Take TTTTTTTTGCGTACAGTGCAAATTTATTTACTATTC: the “gcPBM binding intensity (ln)” value was 11.7 ± 1.1.

“GTATTATCTGCTTTTTGTACACATATATTTAAAAAA [XGTACX_site7603]”: the “gcPBM binding intensity (ln)” value worked out at 11.4 ± 0.95. To “TTTTTTTTTTTTACGTGTACATAAATGTTAAGTAAT [XGTACX_site3901]” belongs 11.4 ± 0.91; to “ATATGAAATATATGTAGTACACATAATTAAAAGTAG [XGTACX_site6490]”, 11.7 ± 0.86; to “TATTTATAATAGTGTACACAATTATAAACTGAATAT [CACACA_site6041]”, 11.7 ± 0.89.

With “ATAAGCTCATGCAGGTGTACACAAAAAGAAAAAAAA [XGTACX_site2433]”, the “gcPBM binding intensity (ln)” value is 11.6 ± 0.81. To “TTACCTCTTTGAAATATACACACTAAACATATCAAC [CACACA_site2455]” belongs 10.1 ± 0.13; to “TGCAATATATCAAAGTGTACATGCAATAAAAAAAAA [XGTACX_site652]”, 11.1 ± 0.71; to “CTTAGGTGTTCATAGAGTACAAATAAAAAAATAAGA [XGTACX_site2294]”, 11.3 ± 0.95.

Regarding “ATATATATATATATATGTACTTATATATAATATAGA [XGTACX_site3488]”, the “gcPBM binding intensity (ln)” value worked out at 11.2 ± 0.79.

In the case of “TTATGTATAAACACACGTACACACACTAAGTATATC [XGTACX_site3254]”, the “gcPBM binding intensity (ln)” value worked out at 11.5 ± 1.

For the sequence “TACATAAACATTTATACACACATTATATATACATAT [CACACA_site8028]”, the “gcPBM binding intensity (ln)” value amounted to 10.12 ± 0.064.

Consider “CATATTCCCCCCCACACACACACACGCATACATACC [CACACA_site7148]”, for which the “gcPBM binding intensity (ln)” value is 11.8 ± 0.6. Turning to “ATATATATATATATTTGTACGTATTATGTATTTTTT [XGTACX_site3530]”, the “gcPBM binding intensity (ln)” value came out at 11.5 ± 0.98.

In the case of “ATATTATCACAAGGTGGTACACAAAAAAAAAAAAAA [XGTACX_site8224]”, the “gcPBM binding intensity (ln)” value was 11.4 ± 0.95.

For “ATGAATATATATATTTGTACATATGTATATATATAT [XGTACX_site7527]”, the “gcPBM binding intensity (ln)” value came out at 10.9 ± 0.54. With “TTTTAAAGTTGTGAGCTTCATTTTTATTTATATGTA [CACACA_negctrl_site1505]”, the “gcPBM binding intensity (ln)” value turned out to be 9.87 ± 0.057. For the sequence “TATATATATATAACAACACACACAGATCATAAAACT [CACACA_site8670]”, the “gcPBM binding intensity (ln)” value was 10.3 ± 0.27. Next, “GCATAAGAAATAAATAGTACACACATAGACACACAC [XGTACX_site3095]”: 11.6 ± 0.85; “TTATTTATATTTTTTTGTACACATATTGTATACATA [XGTACX_site1178]”: 11.5 ± 0.86. Take “TAAAATATTACGTGTACACATAAATAAAAATAAAAA [CACACA_site5066]”: the “gcPBM binding intensity (ln)” value amounted to 11.8 ± 0.92. With “TTAAAAAAAAAAAAAAGTACACACTTATAAAATATT [XGTACX_site1630]”, the “gcPBM binding intensity (ln)” value came out at 11.6 ± 0.91. In the case of “TGGAATAAAAAAAGGAGTACAATTAATTATTCTTAA [XGTACX_site8299]”, the “gcPBM binding intensity (ln)” value is 11.8 ± 1.3.

With “ATGGTAGTGATTAAAAGTACACGTAATTGTAAAAAT [XGTACX_site387]”, the “gcPBM binding intensity (ln)” value came to 11.7 ± 0.79. For “CTCATCCTTACATACACACACATATATATATATATA [CACACA_site103]”, the “gcPBM binding intensity (ln)” value was found to be 10.3 ± 0.41.

Turning to “CGATATGTTCAATATTGTACTATTTATAATAATATG [XGTACX_site3051]”, the “gcPBM binding intensity (ln)” value amounted to 11 ± 0.69. In the case of “TTAAAAAAAAAAAGGTGTACTATAATTTAATATCAC [XGTACX_site6316]”, the “gcPBM binding intensity (ln)” value is 11.6 ± 1.1. For “AAAAAAGAAAAAAGGACACACATAAATATACTCACG [CACACA_site2904]”, the “gcPBM binding intensity (ln)” value came to 11.2 ± 0.91. To “ATATGTATGAAGTGTACACATATATTGTATTTTCTT [CACACA_site5503]” belongs 11.7 ± 0.91; to “AAAAAAAAGAAAAACACACACATATATATATATAAT [CACACA_site4707]”, 9.72 ± 0.042; to “TATTTTTAAAATATAAGTAAAAAAATAATATAAACT [TGCATGCA_negctrl_site283]”, 10.1 ± 0.11. Regarding “TGTTTCTAAAAAAAAGGTACACATATATATAATATA [XGTACX_site3217]”, the “gcPBM binding intensity (ln)” value is 11.4 ± 0.93. Consider “AATAAATATAAAAATGCACACACACTAATAAAAAAA [CACACA_site8201]”, for which the “gcPBM binding intensity (ln)” value was determined as 10.2 ± 0.13. For the sequence “TTAAAAATATTATGTACACACATTTTAGATATTTGT [CACACA_site1846]”, the “gcPBM binding intensity (ln)” value came out at 11.6 ± 0.77.

For “TTTACACGTACGTGTACACACAAAAATATGTTTTTA [CACACA_site995]”, the “gcPBM binding intensity (ln)” value was found to be 11.6 ± 0.89.

For the sequence “GATAATAATAAGTGTACACATATATTTAGAAGAGTA [CACACA_site4245]”, the “gcPBM binding intensity (ln)” value stood at 11.5 ± 0.85. Regarding “ATATATATGGATGGACGTACGTATGTATGTAATTTC [XGTACX_site4135]”, the “gcPBM binding intensity (ln)” value was 11.3 ± 0.64. For the sequence “ACAAAAAAAAAAAAAATACACACACATAAAAAAAAA [TGCATGCA_negctrl_site333]”, the “gcPBM binding intensity (ln)” value amounted to 10.1 ± 0.13. On to “TTATGTACAATTTCTTCTTTCTTTTTTCCTAAAGAC [CACACA_negctrl_site1193]”, for which the “gcPBM binding intensity (ln)” value was found to be 11.1 ± 0.57. To “TATATATATATGTGTACACAAAAAATATTATATTAT [CACACA_site5505]” belongs 11.9 ± 0.93; to “GATTTATACAAATATGTACACACTAATTATATATTA [CACACA_site8045]”, 11.5 ± 0.87; to “CATTATTATTAACATACACACGTGTTATATACCCCC [CACACA_site9365]”, 11 ± 0.61. To “TGTATTATATATACACAAATATTTATGTGTGTGTTT [XGTACX_negctrl_site475]” belongs 10.1 ± 0.11.
